IL-1B inflam inh – qHTS for Inhibitors of Inflammasome Signaling: IL-1-beta AlphaLISA Primary Screen. THP-1 LPS/ATP IL-1B secretion, AlphaLISA, 16 h; hits give low values. activity change, % at 57.5 µM. 4.7% of 360,000 active. AID 743279, 2014; in the data active = activity change below about -50%; inconclusive = mostly about -30% to -49%
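THP-1 cells pretreated 1 hr with compounds (up to 57.5 uM final), then stimulated with LPS (250 ng/mL final) plus ATP (1.25 mM final); secreted IL-1B measured by AlphaLISA after 16 hr, decreased signal indicating inhibition.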
ELG1 DNA repair – qHTS screen for small molecules that inhibit ELG1-dependent DNA repair in human embryonic kidney (HEK293T) cells expressing luciferase-tagged ELG1; HEK293T ELG1-luciferase reporter, luminescence, 16 h; DNA damage induced by 5-fluorouridine; Potency, µM (series often up to 46.1 µM), for the others: at the highest dose activity change, negative = inhibition, hits mostly inhibitors; 2.3% of 330,000 active; also: potency is read from the fitted curve at half-maximal effect; nearly all actives have a fitted effect of over 55% in size
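Overnight (16 hr) co-exposure of 2,000 cells/well to 5-fluorouridine and compound at 37 °C preceded detection. Luciferase was quantified via ONE-Glo luminescence; loss of signal denotes inhibition.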
Giardia killer – Small Molecules that selectively kill Giardia lamblia: qHTS; Giardia lamblia trophozoite viability; activity change, % at 7.66 µM, hits read low; 0.15% of 340,000 active; AID 540267, 2011; in the data active = activity change below about -80%; inconclusive = between about -30% and that limit;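 also: parasites exposed to compound for two days anaerobically before the ATP read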
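Compounds were tested on trophozoites seeded at 100 cells/well and held 48 hrs at 37 deg C anaerobically. An ATP-based luminescent kit measured the remaining live cells.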
DT40 TDP1 CPT – qHTS for Inhibitors of human tyrosyl-DNA phosphodiesterase 1 (TDP1): qHTS in cells in presence of CPT; chicken DT40 Tdp1-/-;hTDP1 cells + 20 nM CPT, ATP luminescence, 48 h; Potency, µM (highest dose often 46.2 µM), for the others: at the highest dose activity change, negative = growth inhibition, usual class: inhibitors; 12% of 420,000 active; also: potency is read from the fitted curve at half-maximal effect; nearly all actives have a fitted effect of over 55% in size
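Chicken DT40 Tdp1-/- cells stably complemented with human TDP1 were seeded at 400 cells/well in medium containing 20 nM camptothecin, exposed to pin-transferred compounds, and grown at 37 °C for at least 48 hr. Viability was read as ATP luminescence.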
TDP1 inh – qHTS Assay for Inhibitors of Tyrosyl-DNA Phosphodiesterase (TDP1); Tyrosyl-DNA phosphodiesterase 1 (Homo sapiens), Q9NUW8; recombinant TDP1, AlphaScreen DNA substrate cleavage; Potency, µM (highest dose often 130 µM), without a hit: top-dose activity change, negative = inhibition, most hits filed as inhibitors; 0.28% of 350,000 active; also: potency is read from the fitted curve at half-maximal effect; nearly all actives have a fitted effect of over 40% in size
Target sequence (Q9NUW8 whole entry, looked up): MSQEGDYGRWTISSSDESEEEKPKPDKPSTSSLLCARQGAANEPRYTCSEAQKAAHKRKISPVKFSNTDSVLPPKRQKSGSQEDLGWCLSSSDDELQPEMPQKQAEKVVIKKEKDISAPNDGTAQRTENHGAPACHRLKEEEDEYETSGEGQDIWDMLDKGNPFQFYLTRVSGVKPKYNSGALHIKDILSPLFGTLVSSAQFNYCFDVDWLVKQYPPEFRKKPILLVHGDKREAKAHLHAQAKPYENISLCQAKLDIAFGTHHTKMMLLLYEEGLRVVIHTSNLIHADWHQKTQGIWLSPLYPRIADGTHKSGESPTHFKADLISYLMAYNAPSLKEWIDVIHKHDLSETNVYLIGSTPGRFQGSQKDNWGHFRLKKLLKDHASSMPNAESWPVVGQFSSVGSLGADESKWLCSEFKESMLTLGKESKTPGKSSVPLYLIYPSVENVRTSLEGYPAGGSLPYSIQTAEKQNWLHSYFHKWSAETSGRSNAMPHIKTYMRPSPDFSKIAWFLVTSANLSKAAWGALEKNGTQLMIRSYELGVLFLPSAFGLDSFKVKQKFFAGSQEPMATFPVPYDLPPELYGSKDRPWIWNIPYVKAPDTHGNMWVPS
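Here, a 5' biotin and 3' phosphotyrosine-FITC DNA oligonucleotide reports Tdp1 activity: intact substrate bridges AlphaScreen beads, while cleavage leaves a 3' phosphate and drops signal. All incubations at room temperature.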
DT40 TDP1 no CPT – qHTS for Inhibitors of human tyrosyl-DNA phosphodiesterase 1 (TDP1): qHTS in cells in absence of CPT | DT40 Tdp1-/- hTDP1 cells, no CPT, ATP luminescence, 48 h | Potency, µM (titrated, usually from 46.2 µM), without a hit: top-dose activity change, negative = growth inhibition, usual class: inhibitors | 15% of 420,000 active | AID 686978, 2013; also: potency is read from the fitted curve at half-maximal effect; nearly all actives have a fitted effect of over 55% in size
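Luminescent ATP content (CellTiter-Glo) served as the growth readout. Knockout chicken DT40 cells expressing human TDP1 were exposed to compounds without camptothecin for a minimum 48 hr at 37 °C.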
Starred values were filed as active, the others as inactive; [ ] = another dose, or the depositor's remark. An excerpt weighted towards active compounds, which were near 19% of everything screened. Unless noted, calls follow the shape of the dose curve; as a rule, active = well fitted curve in the direction sought with a large enough effect; inconclusive = small, poorly fitted or top-dose-only effect, or another doubt; inactive = no such curve, though single readings can be large; an effect the other way counts as inactive or inconclusive. % is scaled to controls: 0 for no effect and ±100 for the full control effect.

CC(=O)N1c2ccc(S(=O)(=O)N3CCC(C(=O)Nc4ccc(C)cn4)CC3)cc2CC1C (configuration not stated) was read as IL-1B inflam inh -19, ELG1 DNA repair inconclusive, Giardia killer 12, DT40 TDP1 CPT inconclusive, TDP1 inh 4% and DT40 TDP1 no CPT inconclusive.
CC(C)=CCC[C@](C)(O)C1CC[C@]2(C)[C@@H]1CC[C@@H]1[C@@]3(C)CCC(=O)C(C)(C)[C@@H]3CC[C@]12C (some centres not stated) was read as TDP1 inh 11%.
Cc1ccc(S[C@@H](CCN2CC[C@H](C)CCC2=O)c2ccccc2)cc1 was read as IL-1B inflam inh inconclusive, ELG1 DNA repair 2%, Giardia killer 5, DT40 TDP1 CPT inconclusive and DT40 TDP1 no CPT 16µM*.
`COCCN(Cc1ccccc1)C(=O)c1cc(S(=O)(=O)N2CCCCCC2)ccc1OC` gave IL-1B inflam inh -11, ELG1 DNA repair -5%, Giardia killer -3, DT40 TDP1 CPT inconclusive and DT40 TDP1 no CPT inconclusive.
For Fc1ccc(-c2ccnc(=S)[nH]2)cc1 the results were IL-1B inflam inh 0, ELG1 DNA repair inconclusive, Giardia killer 4, DT40 TDP1 CPT 21µM*, TDP1 inh 4% and DT40 TDP1 no CPT inconclusive.
For COC(=O)[C@@H](NC(=O)N1CCc2nc(-c3ccccc3)c3c(c2C1)CO[C@@H](C)C3)C(C)C the results were TDP1 inh 4%[12.3 µM].
Screening O=C(c1cnn2c(C(F)(F)F)cc(-c3ccco3)nc12)N1CCc2ccccc2C1 returned IL-1B inflam inh -21, ELG1 DNA repair 23µM*, Giardia killer 1, DT40 TDP1 CPT inconclusive, TDP1 inh 3% and DT40 TDP1 no CPT inconclusive.
O=C(Nc1c(Cl)cc([N+](=O)[O-])cc1Cl)c1cc(Cl)ccc1O was read as Giardia killer -16, DT40 TDP1 CPT 2.5µM*, TDP1 inh 4% and DT40 TDP1 no CPT 2µM*.
For C[C@H]1CCC(=O)N(CCSc2ccc(Br)cc2)CC1 the results were IL-1B inflam inh -2, ELG1 DNA repair inconclusive, Giardia killer -11, DT40 TDP1 CPT 16µM*, TDP1 inh -5% and DT40 TDP1 no CPT 18µM*.
`COc1ccc(NC(=S)N2CCC3CC2c2c(Cl)cccc23)c(OC)c1` (configuration not stated) gave IL-1B inflam inh 13, DT40 TDP1 CPT inconclusive and DT40 TDP1 no CPT inconclusive.
Cc1ccc(-c2ccnc(-n3ncc(C(=O)N4CCCCC4c4cccnc4)c3C3CC3)n2)o1 (configuration not stated) was read as DT40 TDP1 CPT 15%[9.04 µM] and DT40 TDP1 no CPT -3%.
`CCOC(=O)C(=O)NNc1ccccc1C` gave IL-1B inflam inh 16, ELG1 DNA repair -1%, Giardia killer 5, DT40 TDP1 CPT 19%, TDP1 inh 0% and DT40 TDP1 no CPT -2%.
`Cc1nc(C#N)nc(Oc2ccccc2)c1Cl` gave DT40 TDP1 CPT -13% and DT40 TDP1 no CPT -24%.
COc1ccc(NC(=O)NCCC2=CCCCC2)cc1 was read as IL-1B inflam inh -1, ELG1 DNA repair inconclusive, Giardia killer 1, DT40 TDP1 CPT -9%, TDP1 inh 8% and DT40 TDP1 no CPT 1%.
For CCCN1C(=O)c2[nH]nc(-c3ccc(OC)cc3)c2C1c1ccccn1 (configuration not stated) the results were DT40 TDP1 CPT inconclusive, TDP1 inh 2% and DT40 TDP1 no CPT 26µM*.
`CCOC(=O)C1=C(COC(=O)CCOc2ccccc2C)NC(=O)NC1C` (configuration not stated) gave IL-1B inflam inh -4, ELG1 DNA repair 14%, Giardia killer 5, DT40 TDP1 CPT -26% and DT40 TDP1 no CPT -12%.
Cc1ccc2cc(CCNC(=O)c3ccc(C)c([N+](=O)[O-])c3)c(=O)[nH]c2c1 was read as IL-1B inflam inh -21, ELG1 DNA repair inconclusive, Giardia killer 0, DT40 TDP1 CPT 21µM*, TDP1 inh 5% and DT40 TDP1 no CPT inconclusive.
C#CCNC(=O)C[C@@H]1C[C@@]2(C(=O)OC)CCCCC=C2N(Cc2ccc(Cl)cc2Cl)C1=O was read as IL-1B inflam inh -19, DT40 TDP1 CPT inconclusive and DT40 TDP1 no CPT 18µM*.
`CN(CCc1ccccc1)C(=O)c1ccc(NC(=O)Cc2cccc(NC(=O)C3CCN(C(=O)C4CCCC4)CC3)c2)cc1` gave IL-1B inflam inh 22, Giardia killer -20, DT40 TDP1 CPT inconclusive and DT40 TDP1 no CPT 9.2µM*.
Screening CN1C(=O)Cc2cc(S(=O)(=O)N3CCN(c4cccc(C(F)(F)F)c4)CC3)ccc21 returned IL-1B inflam inh 9, ELG1 DNA repair 8%, Giardia killer 5, DT40 TDP1 CPT -30%, TDP1 inh 3% and DT40 TDP1 no CPT -10%.
Screening CN(C)c1ccc(N=C/C=C2/N(C)c3ccccc3C2(C)C)cc1 returned IL-1B inflam inh -64*, ELG1 DNA repair inconclusive, Giardia killer 30, DT40 TDP1 CPT 7.3µM*, TDP1 inh 14% and DT40 TDP1 no CPT 5.2µM*.
For Nc1nc2cc(S(=O)(=O)NC3=NCCCCC3)ccc2s1 the results were IL-1B inflam inh inconclusive, ELG1 DNA repair -1%, Giardia killer -3, DT40 TDP1 CPT 15µM*, TDP1 inh 5% and DT40 TDP1 no CPT 13µM*.
`CCCCNC(=O)C[C@@H]1C[C@@]2(C(=O)OC)CC(C)(C)CC=C2N(Cc2ccccc2)C1=O` gave IL-1B inflam inh -28, DT40 TDP1 CPT inconclusive and DT40 TDP1 no CPT inconclusive.
For CC(C)N(Cc1cc2ccccc2[nH]c1=O)C(=O)c1ccco1 the results were IL-1B inflam inh 8, ELG1 DNA repair inconclusive, Giardia killer -9, DT40 TDP1 CPT -15%, TDP1 inh 6% and DT40 TDP1 no CPT -3%.
For Cc1cccc(NC(=O)CSc2nnc(CNC(=O)c3ccc(S(=O)(=O)N(C)C)cc3)n2-c2cccc(C)c2)c1 the results were IL-1B inflam inh -4, ELG1 DNA repair -15%, Giardia killer -15, DT40 TDP1 CPT 16µM*, TDP1 inh -6% and DT40 TDP1 no CPT inconclusive.
